Compounds with a hit are over-represented: about 5.9% of the library has one in this group of screens.
GALK inh: inhibitors of human galactokinase | P51570 | Purified GALK, Kinase-Glo residual ATP luminescence | Potency, µM (titrated, usually from 57.5 µM), for the others: at the highest dose activity change, negative = inhibition, usual class: inhibitors | hit rate 0.007% among 270,000 | AID 1868; also: potency is read from the fitted curve at half-maximal effect
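Quantitative HTS: GALK 5 nM, ATP 35 uM, galactose 100 uM, 1 h room temperature, then luciferase-based ATP detection.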
FBPA coupling cs: counter-screen for Giardia aldolase inhibitors: coupling enzyme system; coupling enzyme system counterscreen, AmpLite Red fluorescence; activity change, negative = inhibition, % at 58.2 µM, hits read low; hit rate 0.67% among 290,000; in the data active = activity change below about -30%
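Final compound at 57.5 uM, incubated 10 min at RT with coupling enzyme reagent (glyceraldehyde-3-phosphate), then 20 min with substrate and AmpLite Red detection. Fluorescence read at 525/598 nm; tests interference with the coupling assay, not aldolase inhibition.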
TrxR1 inh: inhibitors of rat thioredoxin reductase 1; O89049; recombinant rTrxR1, NADPH fluorescence consumption, selenite substrate; Potency, µM (series often up to 114 µM), without a hit: at the top dose activity change, negative = inhibition, actives largely listed as inhibitors; hit rate 1% among 390,000; also: potency is read from the fitted curve at half-maximal effect; nearly all actives have a fitted effect of over 65% in size
Target sequence (O89049 whole entry, looked up): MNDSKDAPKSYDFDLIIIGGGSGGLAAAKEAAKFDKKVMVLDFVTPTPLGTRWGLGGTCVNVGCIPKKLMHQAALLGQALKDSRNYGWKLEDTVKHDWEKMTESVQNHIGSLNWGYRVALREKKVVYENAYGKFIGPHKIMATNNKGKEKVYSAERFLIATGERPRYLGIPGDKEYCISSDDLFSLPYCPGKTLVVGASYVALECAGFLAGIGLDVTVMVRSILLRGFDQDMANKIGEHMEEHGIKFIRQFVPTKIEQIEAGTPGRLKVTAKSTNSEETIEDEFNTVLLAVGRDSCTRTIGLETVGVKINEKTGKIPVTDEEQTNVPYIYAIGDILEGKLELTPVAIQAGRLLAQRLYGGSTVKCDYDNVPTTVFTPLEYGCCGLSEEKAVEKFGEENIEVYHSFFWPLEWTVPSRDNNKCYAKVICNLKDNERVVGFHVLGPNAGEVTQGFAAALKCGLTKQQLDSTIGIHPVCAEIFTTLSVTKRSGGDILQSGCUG
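Rat TrxR1 (90 nM in the dispensed reagent) was pre-reduced with 400 uM NADPH for 5 min at room temperature, then incubated with compound for 15 min. After 400 uM selenite was added, NADPH fluorescence (Ex 340/Em 450 nm) was followed for 8 min.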
RORgamma inh: ROR gamma (mouse) transcription inhibition; Potency, µM (highest dose often 53.6 µM), inactives show at the highest dose activity change, negative = inhibition, usual class: inhibitors; Drosophila S2 Gal4-RORgamma UAS-luciferase reporter, 20 h; hit rate 5.4% among 310,000; AID 2551; also: potency is read from the fitted curve at half-maximal effect; nearly all actives have a fitted effect of over 60% in size
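Compounds are pin-transferred onto Drosophila Schneider cells expressing a copper-inducible Gal4–ROR gamma transactivation domain fusion. After 1 hr, copper sulfate is added to 700 uM final; luciferase is read 20 hr later.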
Gal4-VP16 FLuc: inhibits Gal4-VP16 luciferase reporter, ROR gamma counter-screen. hit rate 3.5% among 310,000. Potency, µM (highest dose often 53.6 µM), without a hit: at the highest dose activity, negative = inhibition, usual class: inhibitors. Drosophila S2 Gal4-VP16 UAS-luciferase, luminescence, 20 h. AID 2546;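 also: Gal4-VP16 expression switched on by copper sulfate through the metallothionein promoter; potency is read from the fitted curve at half-maximal effect; nearly all actives have a fitted effect of over 50% in size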
TrxR1 substrate: substrates of rat thioredoxin reductase 1 | O89049 | purified TrxR1 substrate turnover, NADPH consumption readout | Potency, µM (doses to about 114 µM), for inactives: at the highest dose activity change, negative = substrate turnover | hit rate 0.01% among 390,000; also: potency is read from the fitted curve at half-maximal effect; nearly all actives have a fitted effect of over 50% in size
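Rat TrxR1, dispensed at 90 nM, was prereduced with 400 uM NADPH (final) for 5 min at ~22 deg C, then incubated with compound 15 min before 400 uM selenite. A first-read NADPH fluorescence drop versus no-compound background flagged substrates.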
* = called active by the depositor; ? = inconclusive; . = not tested or not shown; [ ] = another dose, or the depositor's remark. Unless noted, calls follow the shape of the dose curve; as a rule, active = well fitted curve in the direction sought with a large enough effect; inconclusive = small, poorly fitted or top-dose-only effect, or another doubt; inactive = no such curve, though single readings can be large; an effect the other way counts as inactive or inconclusive. % is scaled to controls: 0 for no effect and ±100 for the full control effect.

SMILES	GALK inh	FBPA coupling cs	TrxR1 inh	RORgamma inh	Gal4-VP16 FLuc	TrxR1 substrate
CCCCCCCCCCCCCCCC[N+](C)(C)Cc1ccc(F)cc1	.	.	-7%	.	.	-3%
Cc1cc(C)c(S(=O)(=O)Nc2ccc3c4c(cccc24)CC3)c(C)c1	4%	-29	-11%	11µM*	?	-4%
CC1(C)CC(=O)C/C(=N/Nc2nc3ccccc3s2)C1	-8%	2	-16%	8.9µM*	23%	-12%
O=C1OCCC1Sc1nnc(-c2ccc3c(c2)OCO3)o1 (stereo unspecified)	11%	2	21%	10µM*	?	-5%
CC(=O)c1ccc(-c2ccc(-c3cc(=O)oc4c(C(C)C)ccc(C)c34)cc2)cc1	.	0	18%	?	11µM*	-4%
O=C(CNC(=O)c1nc[nH]c1C(=O)N1CCc2ccccc2C1)OCc1ccccc1	.	4	7%	14µM*	?	-13%
COc1ccc(OCC(O)CNc2ccc(Br)cc2)cc1 (stereo unspecified)	0%	-13	2%	?	?	0%
O=C(N/N=C1\CCc2ccccc21)c1ccc(O)cc1	4%	4	17%[57.1 µM]	25%	-1%	7%[57.1 µM]
Cc1nn(C)c(-c2n[nH]c(=S)n2-c2ccccc2)c1Cl	4%	2	?	11µM*	-8%	-4%
CCOC(=O)C1CCN(C(=O)c2cc3cc4ccc(C)cc4nc3o2)CC1	-2%	-2	-2%	?	-4%	8%
Cc1cccc2c(=O)cc(CSc3ccccc3NC(=O)c3cccc(Br)c3)[nH]c12	.	.	20%[57.1 µM]	.	.	2%[57.1 µM]
Cn1c(CNC(=O)c2ccco2)nnc1SCC(=O)c1ccccc1	-1%	2	8%	28µM*	18%	8%
CN(C)/C=N/C(=S)Nc1ccc(F)cc1	-2%	0	-22%	11µM*	?	-6%
CCC(=O)c1ccc(OCc2ccccc2)c(OC)c1	1%	-3	-2%	?	23%	-2%
Cc1ccc(C(=O)/C=C2/NC(=O)CS2)cc1	-6%	1	-8%	?	?	-12%
COc1cc(=O)n(C)c2cc(N(C)C)ccc12	1%	-31*	?	0%	21%	374%
O=C(Cc1cccs1)NCCc1cn2ccccc2n1	9%	0	4%[57.1 µM]	1%	-2%	16%[57.1 µM]
CCOc1ccc(Oc2ccc(Cl)cc2NC(=O)CCNC(C)=O)cc1	2%	1	19%[57.1 µM]	-61%	0%[10 µM]	-6%
CC(C)(C)CC(C)(C)c1ccc(O)c(CN2CCN(CCC#N)CC2)c1	-2%	-2	1%	25µM*	-24%	-9%
O=C(CC12CC3CC(CC(C3)C1)C2)NC(=S)Nc1ccc(CN2CCOCC2)cc1	-2%	-2	-23%	1.6µM*	10µM*	5%
Cc1ccc(C(=O)N/N=C/c2cc(Br)ccc2O)cn1	-4%	1	10%	2.5µM*	1.1µM*	-1%
CCOc1ccc(NC(=O)CN(C)C(=O)c2ccccc2SCC(=O)N2CCCC2)cc1OCC	.	.	1%	.	.	-4%
O=C(CCCCN1CCCCC1)c1ccccc1	.	.	27%	.	.	3%
COC(=O)C(CC(=O)c1ccc(C)cc1)n1nc(C)cc1C (stereo unspecified)	-5%	6	?	2%	-6%	12%
C/C(=N\NC(=O)c1ccc(Cl)c(Cl)c1)c1ccccn1	.	0	14%	0.089µM*	0.0028µM*	6%
O=C(CN1C(=O)C2C3CCC(C3)C2C1=O)OCC(=O)c1cccc([N+](=O)[O-])c1 (stereo unspecified)	2%	5	3%	-4%	2%	0%
Cn1nnc2c(N3CCN(c4cccc(Cl)c4)CC3)ncnc21	.	.	35%[57.1 µM]	.	.	23%[57.1 µM]
COc1ccc(NC(=O)CCCc2c[nH]c3ccccc23)cc1OC	0%	-1	-8%	?	3%	-10%
COC(=O)C1CCN(c2c([N+](=O)[O-])cc(C(F)(F)F)cc2[N+](=O)[O-])CC1	1%	2	4%[57.1 µM]	4%	-4%	5%[57.1 µM]
CN1CCN(NC(=S)NC(C)(C)CC(C)(C)C)CC1	4%	0	-5%[57.1 µM]	6.3µM*	18µM*	3%[57.1 µM]
